Drawing on ChEMBL document CHEMBL1961873, “Compounds: GSK PKIS; Assays: Nanosyn kinase panel” (2012), this text covers inhibition for three compounds.

Assay [1] has as its target T1, Serine/threonine-protein kinase Nek9 (Homo sapiens) (UniProt Q8TD19).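 Note: each value is a mean percent inhibition of NEK9.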
T1 sequence (whole entry): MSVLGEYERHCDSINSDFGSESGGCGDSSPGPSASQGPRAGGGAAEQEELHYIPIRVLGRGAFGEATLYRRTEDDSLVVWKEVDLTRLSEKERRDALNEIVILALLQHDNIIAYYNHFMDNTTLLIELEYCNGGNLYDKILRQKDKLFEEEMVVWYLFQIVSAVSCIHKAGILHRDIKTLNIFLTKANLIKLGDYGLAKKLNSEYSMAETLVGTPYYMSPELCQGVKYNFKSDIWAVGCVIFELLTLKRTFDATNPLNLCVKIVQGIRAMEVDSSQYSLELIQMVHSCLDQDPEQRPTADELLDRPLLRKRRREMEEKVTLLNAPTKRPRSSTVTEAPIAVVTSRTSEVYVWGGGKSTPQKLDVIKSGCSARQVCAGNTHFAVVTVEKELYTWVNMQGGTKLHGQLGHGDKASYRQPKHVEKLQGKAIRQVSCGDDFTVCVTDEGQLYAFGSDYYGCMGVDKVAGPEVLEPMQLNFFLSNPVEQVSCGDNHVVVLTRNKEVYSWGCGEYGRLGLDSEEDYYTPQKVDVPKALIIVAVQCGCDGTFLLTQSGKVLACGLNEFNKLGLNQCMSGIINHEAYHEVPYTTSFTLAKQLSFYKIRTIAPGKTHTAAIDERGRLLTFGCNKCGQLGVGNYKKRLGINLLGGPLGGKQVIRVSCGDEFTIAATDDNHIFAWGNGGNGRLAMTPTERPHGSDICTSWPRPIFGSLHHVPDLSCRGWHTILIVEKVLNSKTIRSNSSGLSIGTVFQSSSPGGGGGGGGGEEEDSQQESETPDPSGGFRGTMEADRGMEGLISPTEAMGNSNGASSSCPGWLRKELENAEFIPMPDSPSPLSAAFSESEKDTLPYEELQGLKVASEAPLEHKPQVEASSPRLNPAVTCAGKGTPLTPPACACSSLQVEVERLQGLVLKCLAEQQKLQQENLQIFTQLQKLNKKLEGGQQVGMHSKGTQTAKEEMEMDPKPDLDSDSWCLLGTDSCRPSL
The conditions noted are these: at 1 µM.

For assay [2], the target named is Serine/threonine-protein kinase PLK1 (Homo sapiens) (UniProt P53350). The conditions noted are these: at 0.1 µM.
Assay [3] has the same target. The conditions noted are these: at 1 µM.
Assay [4] concerns the target T2, Dual specificity protein kinase TTK (Homo sapiens) (UniProt P33981).
T2 sequence (whole entry): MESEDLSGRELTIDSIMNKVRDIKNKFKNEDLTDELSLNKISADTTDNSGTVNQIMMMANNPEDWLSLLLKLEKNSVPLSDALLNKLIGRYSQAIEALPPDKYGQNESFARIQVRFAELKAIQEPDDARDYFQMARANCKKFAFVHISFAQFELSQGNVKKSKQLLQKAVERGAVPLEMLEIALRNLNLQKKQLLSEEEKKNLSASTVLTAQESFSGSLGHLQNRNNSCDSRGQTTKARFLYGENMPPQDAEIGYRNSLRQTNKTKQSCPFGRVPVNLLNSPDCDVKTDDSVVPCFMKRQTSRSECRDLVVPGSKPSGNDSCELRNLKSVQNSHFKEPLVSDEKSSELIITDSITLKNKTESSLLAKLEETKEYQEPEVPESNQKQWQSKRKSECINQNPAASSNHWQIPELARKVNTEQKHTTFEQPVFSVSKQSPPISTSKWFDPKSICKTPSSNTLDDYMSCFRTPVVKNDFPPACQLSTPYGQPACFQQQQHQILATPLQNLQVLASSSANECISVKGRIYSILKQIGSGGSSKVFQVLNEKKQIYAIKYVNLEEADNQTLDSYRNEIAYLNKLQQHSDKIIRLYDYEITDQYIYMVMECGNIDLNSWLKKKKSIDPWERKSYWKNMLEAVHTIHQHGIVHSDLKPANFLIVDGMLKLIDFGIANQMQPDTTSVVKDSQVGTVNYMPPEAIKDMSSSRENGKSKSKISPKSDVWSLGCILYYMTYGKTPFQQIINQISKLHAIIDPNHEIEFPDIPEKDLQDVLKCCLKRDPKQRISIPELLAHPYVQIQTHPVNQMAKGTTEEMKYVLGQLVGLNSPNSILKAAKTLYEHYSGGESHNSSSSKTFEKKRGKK
As to conditions: at 0.1 µM.

The test system of assay [5] is T3, Receptor-type tyrosine-protein kinase FLT3 (Homo sapiens), P36888 [D835Y].
T3 sequence (whole entry): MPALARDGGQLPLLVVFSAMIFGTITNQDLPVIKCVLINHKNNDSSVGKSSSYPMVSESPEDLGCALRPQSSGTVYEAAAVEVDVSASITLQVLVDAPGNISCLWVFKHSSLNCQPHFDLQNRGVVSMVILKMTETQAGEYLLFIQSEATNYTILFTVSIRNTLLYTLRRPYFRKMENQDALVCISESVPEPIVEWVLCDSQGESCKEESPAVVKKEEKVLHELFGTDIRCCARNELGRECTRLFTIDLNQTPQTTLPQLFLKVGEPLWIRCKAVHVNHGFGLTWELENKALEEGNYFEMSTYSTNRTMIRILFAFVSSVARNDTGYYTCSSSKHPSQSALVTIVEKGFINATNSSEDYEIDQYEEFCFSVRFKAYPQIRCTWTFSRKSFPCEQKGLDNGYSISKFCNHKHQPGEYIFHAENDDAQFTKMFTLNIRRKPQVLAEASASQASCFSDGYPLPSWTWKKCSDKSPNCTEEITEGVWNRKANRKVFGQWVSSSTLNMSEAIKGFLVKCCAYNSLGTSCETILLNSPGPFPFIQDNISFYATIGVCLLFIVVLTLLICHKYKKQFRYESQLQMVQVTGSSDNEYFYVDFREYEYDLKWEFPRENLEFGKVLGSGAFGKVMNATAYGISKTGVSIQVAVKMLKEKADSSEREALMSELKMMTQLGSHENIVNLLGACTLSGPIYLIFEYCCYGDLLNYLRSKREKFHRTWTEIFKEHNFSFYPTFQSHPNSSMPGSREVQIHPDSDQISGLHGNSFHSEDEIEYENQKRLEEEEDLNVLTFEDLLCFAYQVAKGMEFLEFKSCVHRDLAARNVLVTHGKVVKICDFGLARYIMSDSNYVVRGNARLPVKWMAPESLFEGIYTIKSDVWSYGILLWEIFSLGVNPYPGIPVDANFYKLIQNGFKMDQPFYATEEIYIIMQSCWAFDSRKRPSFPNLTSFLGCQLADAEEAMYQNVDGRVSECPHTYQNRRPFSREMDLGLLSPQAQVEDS
As to conditions: at 1 µM.

In assay [6] the target is Vascular endothelial growth factor receptor 3 (Homo sapiens) (UniProt P35916). The conditions noted are these: at 0.1 µM.
Sequence of Vascular endothelial growth factor receptor 3 (Homo sapiens) (P35916 whole entry): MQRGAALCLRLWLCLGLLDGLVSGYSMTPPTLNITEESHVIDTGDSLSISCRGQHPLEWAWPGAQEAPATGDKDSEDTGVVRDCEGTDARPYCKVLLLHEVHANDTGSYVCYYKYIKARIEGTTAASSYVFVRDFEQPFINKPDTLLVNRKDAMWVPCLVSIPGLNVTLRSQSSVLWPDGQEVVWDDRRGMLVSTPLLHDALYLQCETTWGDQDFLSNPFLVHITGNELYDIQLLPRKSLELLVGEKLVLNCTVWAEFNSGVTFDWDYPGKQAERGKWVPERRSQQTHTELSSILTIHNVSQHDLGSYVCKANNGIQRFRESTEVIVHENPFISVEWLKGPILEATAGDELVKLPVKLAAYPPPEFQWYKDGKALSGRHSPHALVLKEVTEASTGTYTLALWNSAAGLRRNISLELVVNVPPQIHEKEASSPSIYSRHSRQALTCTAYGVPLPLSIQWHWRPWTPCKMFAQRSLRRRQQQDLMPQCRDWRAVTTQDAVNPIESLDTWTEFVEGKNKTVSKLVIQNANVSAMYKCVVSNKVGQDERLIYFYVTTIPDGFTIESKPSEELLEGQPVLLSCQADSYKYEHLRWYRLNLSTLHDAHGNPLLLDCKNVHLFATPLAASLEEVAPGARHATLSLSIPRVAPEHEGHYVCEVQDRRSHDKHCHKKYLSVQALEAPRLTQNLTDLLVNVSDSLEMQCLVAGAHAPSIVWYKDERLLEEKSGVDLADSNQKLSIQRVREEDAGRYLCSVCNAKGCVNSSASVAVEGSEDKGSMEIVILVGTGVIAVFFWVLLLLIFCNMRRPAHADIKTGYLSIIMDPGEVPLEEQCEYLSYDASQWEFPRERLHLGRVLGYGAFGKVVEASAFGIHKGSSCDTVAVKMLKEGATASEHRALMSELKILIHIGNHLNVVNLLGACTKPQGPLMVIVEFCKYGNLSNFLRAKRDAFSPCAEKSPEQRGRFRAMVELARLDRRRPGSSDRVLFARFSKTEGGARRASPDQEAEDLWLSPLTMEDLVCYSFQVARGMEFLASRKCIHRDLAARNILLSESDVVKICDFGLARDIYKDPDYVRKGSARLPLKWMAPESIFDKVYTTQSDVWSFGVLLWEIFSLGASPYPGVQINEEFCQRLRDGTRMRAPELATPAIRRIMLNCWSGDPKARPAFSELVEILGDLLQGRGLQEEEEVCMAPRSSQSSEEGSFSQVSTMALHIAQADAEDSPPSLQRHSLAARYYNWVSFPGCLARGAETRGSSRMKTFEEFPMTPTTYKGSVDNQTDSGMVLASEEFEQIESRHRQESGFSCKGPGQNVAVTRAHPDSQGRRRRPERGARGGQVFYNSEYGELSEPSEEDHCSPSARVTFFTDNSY
The target is the same in assay [7]. The conditions noted are these: at 1 µM.
Assay [8] has as its target Macrophage colony-stimulating factor 1 receptor (Homo sapiens) (UniProt P07333). The conditions noted are these: at 0.1 µM.
For assay [9] the target is unchanged. As to conditions: at 1 µM.
In assay [10] the target is Tyrosine-protein kinase Fyn (Homo sapiens) (UniProt P06241). The conditions noted are these: at 0.1 µM.
The target is the same in assay [11]. As to conditions: at 1 µM.
Assay [12] concerns the target Tyrosine-protein kinase HCK (Homo sapiens) (UniProt P08631). As to conditions: at 0.1 µM.
Assay [13] shares this target. The conditions noted are these: at 1 µM.
The target of assay [14] is Insulin-like growth factor 1 receptor (Homo sapiens) (UniProt P08069). The conditions noted are these: at 0.1 µM.
The target is the same in assay [15]. As to conditions: at 1 µM.
Assay [16] has as its target Insulin receptor (Homo sapiens) (UniProt P06213). As to conditions: at 0.1 µM.
The target is the same in assay [17]. The conditions noted are these: at 1 µM.
For assay [18], the target named is Insulin receptor-related protein (Homo sapiens) (UniProt P14616). The conditions noted are these: at 0.1 µM.
Sequence of Insulin receptor-related protein (Homo sapiens) (P14616 27-742 limits assumed): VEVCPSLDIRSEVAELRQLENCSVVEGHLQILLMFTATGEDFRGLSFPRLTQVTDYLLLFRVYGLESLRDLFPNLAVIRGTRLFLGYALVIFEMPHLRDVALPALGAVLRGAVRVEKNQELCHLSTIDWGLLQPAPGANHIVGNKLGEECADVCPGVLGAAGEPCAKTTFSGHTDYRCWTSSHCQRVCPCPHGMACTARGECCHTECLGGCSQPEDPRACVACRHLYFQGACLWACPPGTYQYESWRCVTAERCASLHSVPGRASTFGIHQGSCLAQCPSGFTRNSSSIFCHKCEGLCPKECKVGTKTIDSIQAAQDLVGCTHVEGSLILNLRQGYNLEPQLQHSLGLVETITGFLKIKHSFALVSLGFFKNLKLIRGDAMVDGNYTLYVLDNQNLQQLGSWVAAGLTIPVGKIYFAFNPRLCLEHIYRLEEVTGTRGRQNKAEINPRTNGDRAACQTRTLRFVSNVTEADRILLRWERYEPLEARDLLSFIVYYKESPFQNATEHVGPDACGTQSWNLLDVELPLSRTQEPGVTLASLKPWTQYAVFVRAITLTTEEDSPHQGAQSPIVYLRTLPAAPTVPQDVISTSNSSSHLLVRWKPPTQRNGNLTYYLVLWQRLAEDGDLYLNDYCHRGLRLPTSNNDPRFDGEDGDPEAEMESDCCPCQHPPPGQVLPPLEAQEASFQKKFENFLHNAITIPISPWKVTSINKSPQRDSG
Sequence of Insulin receptor-related protein (Homo sapiens) (P14616 747-1297 limits assumed): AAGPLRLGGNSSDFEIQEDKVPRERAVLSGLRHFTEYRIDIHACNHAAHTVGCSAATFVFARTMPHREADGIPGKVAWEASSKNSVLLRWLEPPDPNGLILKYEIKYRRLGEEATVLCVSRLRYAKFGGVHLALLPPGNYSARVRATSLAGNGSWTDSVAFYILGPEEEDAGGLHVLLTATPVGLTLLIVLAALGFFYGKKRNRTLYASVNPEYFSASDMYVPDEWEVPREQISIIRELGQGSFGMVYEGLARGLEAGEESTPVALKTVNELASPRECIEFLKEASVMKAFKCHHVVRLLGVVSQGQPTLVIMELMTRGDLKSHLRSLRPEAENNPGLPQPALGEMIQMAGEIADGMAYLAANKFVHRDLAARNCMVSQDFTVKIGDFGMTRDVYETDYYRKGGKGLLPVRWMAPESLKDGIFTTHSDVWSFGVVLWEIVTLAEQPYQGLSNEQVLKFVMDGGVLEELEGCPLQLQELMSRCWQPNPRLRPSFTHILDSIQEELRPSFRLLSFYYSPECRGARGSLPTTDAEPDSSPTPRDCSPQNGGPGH
The target is the same in assay [19]. The conditions noted are these: at 1 µM.
The target in assay [20] is T4, Tyrosine-protein kinase ITK/TSK (Homo sapiens) (UniProt Q08881).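 Note: mean percent inhibition of ITK from the GSK PKIS screen.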
T4 sequence (whole entry): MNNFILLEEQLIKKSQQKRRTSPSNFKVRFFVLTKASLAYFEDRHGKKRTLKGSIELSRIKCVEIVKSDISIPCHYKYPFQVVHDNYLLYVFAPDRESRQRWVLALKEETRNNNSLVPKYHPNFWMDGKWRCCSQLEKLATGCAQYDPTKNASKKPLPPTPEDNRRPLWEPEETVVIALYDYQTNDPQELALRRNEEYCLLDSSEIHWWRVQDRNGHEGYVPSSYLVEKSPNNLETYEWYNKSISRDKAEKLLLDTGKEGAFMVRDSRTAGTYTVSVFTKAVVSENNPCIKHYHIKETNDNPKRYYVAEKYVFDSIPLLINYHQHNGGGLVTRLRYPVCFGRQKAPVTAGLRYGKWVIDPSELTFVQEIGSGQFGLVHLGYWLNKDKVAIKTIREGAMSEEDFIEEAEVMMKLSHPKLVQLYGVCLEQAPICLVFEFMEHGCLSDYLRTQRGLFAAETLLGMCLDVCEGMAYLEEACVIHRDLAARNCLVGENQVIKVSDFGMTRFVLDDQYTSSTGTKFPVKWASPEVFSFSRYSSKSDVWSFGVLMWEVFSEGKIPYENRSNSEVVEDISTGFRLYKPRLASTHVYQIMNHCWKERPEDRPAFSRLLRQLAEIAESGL
The conditions noted are these: at 0.1 µM.

Sequence of Insulin receptor (Homo sapiens) (P06213 28-758 limits assumed): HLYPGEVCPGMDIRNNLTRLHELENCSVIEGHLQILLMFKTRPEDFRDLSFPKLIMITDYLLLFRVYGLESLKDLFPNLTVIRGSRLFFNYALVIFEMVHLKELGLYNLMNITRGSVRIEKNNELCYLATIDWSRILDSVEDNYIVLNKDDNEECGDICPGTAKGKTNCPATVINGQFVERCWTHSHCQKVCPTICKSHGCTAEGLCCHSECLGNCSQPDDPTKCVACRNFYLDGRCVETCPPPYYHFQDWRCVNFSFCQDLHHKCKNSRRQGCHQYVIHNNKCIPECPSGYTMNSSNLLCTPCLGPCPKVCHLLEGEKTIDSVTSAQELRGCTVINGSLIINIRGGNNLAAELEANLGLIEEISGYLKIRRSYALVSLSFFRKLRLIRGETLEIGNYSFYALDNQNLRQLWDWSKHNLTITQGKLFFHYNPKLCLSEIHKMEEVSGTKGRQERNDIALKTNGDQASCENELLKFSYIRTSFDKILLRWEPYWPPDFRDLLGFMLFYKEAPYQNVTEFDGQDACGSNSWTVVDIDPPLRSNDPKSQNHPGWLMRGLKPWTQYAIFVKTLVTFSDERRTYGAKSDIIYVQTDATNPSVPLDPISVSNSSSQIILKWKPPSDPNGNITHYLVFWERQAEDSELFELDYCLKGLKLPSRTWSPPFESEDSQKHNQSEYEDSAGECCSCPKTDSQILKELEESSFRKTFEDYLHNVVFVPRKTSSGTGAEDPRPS
Sequence of Insulin receptor (Homo sapiens) (P06213 763-1382 limits assumed): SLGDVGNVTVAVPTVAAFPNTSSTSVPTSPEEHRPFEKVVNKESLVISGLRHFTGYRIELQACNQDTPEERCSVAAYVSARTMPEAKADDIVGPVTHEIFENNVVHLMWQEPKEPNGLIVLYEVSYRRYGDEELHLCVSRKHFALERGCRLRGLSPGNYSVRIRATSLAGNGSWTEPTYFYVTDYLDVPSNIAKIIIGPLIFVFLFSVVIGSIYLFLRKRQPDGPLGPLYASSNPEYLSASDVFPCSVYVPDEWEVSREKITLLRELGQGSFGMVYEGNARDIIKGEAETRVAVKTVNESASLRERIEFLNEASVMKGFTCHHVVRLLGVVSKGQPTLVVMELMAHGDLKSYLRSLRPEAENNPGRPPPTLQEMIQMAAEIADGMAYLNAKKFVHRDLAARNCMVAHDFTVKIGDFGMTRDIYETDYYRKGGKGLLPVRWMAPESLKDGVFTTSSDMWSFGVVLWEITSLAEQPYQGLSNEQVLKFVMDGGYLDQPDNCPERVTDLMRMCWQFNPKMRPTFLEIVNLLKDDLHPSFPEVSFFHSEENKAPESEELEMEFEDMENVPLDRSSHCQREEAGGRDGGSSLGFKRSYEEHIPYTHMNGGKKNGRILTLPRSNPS
Sequence of Macrophage colony-stimulating factor 1 receptor (Homo sapiens) (P07333 whole entry): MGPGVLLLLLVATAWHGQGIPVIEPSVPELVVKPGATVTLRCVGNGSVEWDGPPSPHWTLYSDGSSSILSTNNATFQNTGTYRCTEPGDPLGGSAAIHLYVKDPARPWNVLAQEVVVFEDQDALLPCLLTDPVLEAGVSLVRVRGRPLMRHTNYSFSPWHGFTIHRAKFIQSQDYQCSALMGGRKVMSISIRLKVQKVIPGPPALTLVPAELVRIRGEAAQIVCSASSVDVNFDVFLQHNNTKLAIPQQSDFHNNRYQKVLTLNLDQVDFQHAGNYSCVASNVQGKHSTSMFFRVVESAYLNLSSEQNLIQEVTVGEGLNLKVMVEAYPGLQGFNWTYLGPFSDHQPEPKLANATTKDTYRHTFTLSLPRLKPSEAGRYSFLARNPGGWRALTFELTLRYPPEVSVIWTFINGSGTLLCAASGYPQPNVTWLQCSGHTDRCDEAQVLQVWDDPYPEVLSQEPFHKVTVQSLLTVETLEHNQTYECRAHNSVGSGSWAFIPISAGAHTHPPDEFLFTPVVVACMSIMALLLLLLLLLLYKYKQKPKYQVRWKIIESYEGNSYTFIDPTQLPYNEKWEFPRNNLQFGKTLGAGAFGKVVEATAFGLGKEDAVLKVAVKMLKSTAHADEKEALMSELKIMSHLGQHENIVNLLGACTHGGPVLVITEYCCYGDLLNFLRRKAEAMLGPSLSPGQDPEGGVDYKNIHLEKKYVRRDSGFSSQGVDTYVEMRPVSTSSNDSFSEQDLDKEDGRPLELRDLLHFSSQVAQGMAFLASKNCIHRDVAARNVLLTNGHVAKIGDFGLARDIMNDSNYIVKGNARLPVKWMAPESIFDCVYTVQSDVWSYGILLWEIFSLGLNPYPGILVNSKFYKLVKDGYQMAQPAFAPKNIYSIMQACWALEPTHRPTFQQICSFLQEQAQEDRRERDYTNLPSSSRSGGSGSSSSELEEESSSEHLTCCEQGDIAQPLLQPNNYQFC

`CCn1c(-c2nonc2N)nc2c(C#CC(C)(C)O)nc(O[C@@H](CN)c3ccccc3)cc21`: the inhibition in [1] was -1.03%; in [2], 0.95%; in [3], 0.24%; in assay [4], 3.8%; in assay [5], 2.22%; in assay [6], 58.4%. The inhibition in assay [7] was 93.8%; in [8] it was 0.67%; in [9], 1.9%; in assay [10], 3.24%; in assay [11], 25%; in assay [12], 0.41%. For the same compound, the inhibition in [13] is 14.1%; in assay [14] it was -2.18%; in assay [15] it was -0.35%; in assay [16], 1.17%; in assay [17], 1.91%; in [18] it was -1.87%. Also, the inhibition in [19] is -2.16%; in [20], 0.11%.
For `COc1cccc(-n2ncc3c(N/N=C/c4ccncc4)ncnc32)c1`, the inhibition was determined as 6.71% in [1]; 2.19% in assay [2]; 3.32% in [3]; 8.59% in assay [4]; 52.1% in assay [5]; 9.86% in assay [6]. In addition, the inhibition turned out to be 38.4% in [7]; 6.17% in [8]; 30.2% in [9]; 26.5% in assay [10]; 73.8% in assay [11]; 15.7% in assay [12]. In addition, the inhibition in [13] is 59.2%; in [14] it was 4.62%; in assay [15], 4.88%; in [16] it was 6.46%; in assay [17], 7.36%; in [18], 1.64%. For the same compound, the results for the inhibition in assay [19] and in [20] were 5.33% and 1.63%, respectively.
On to `CCn1c(-c2nonc2N)nc2c(C#CC(C)(C)O)ncc(OC[C@@H]3CCCN3)c21`, for which the inhibition in [1] was 0.02%; in assay [2], -0.2%; in [3], -3.86%; in assay [4], 4.43%; in assay [5], -3.96%; in assay [6], 4.88%. The inhibition in [7] is 33.9%; in assay [8], -2.54%; in assay [9] it was 1.4%; in assay [10], 0.24%; in [11], 1.07%; in [12], -1.1%. Further, the inhibition in assay [13] was 1%; in assay [14] it was -4.88%; in assay [15], 0.19%; in assay [16], 0.85%; in assay [17], -1.35%; in assay [18], -1.3%. Moreover, the inhibition in [19] was -0.44%; in assay [20] it was -1.58%.
